This note sets out measurements from PubChem BioAssay (NCI).

SMILES strings stand for the structures. Compounds without any hit were thinned out: in the full panel of roughly 83,000, 20% have a hit.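 In brief: 96-well plates, 48 h treatment, single concentration, percent growth endpoint.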 A number with no mark means an inactive call. Activity calls are given as the source filed them. Rule for the calls: active = growth percent below 10; inactive = the rest.

What all share (test): NCI-60 one-dose screen, 48 h (100 = growth as untreated, 0 = no growth, -100 = all killed)
What all share (details): 10 µM unless noted

For assay [1], the system named is NCI-H23 lung.
Assay [2] relates to NCI-H226 lung.
Assay [3] relates to NCI-H322M lung.
The subject of assay [4] is NCI-H460 lung.
Assay [5] has as its system HOP-92 NSCLC.
Assay [6] deals with NCI-H522 lung.
The test system of assay [7] is A549/ATCC NSCLC.
Assay [8] has as its system 786-0 renal.
Assay [9] relates to COLO 205 colon.
The test system of assay [10] is DU-145 prostate.
Assay [11] relates to K-562 leukemia.
In assay [12] the test system is MALME-3M melanoma.
The test system of assay [13] is MDA-MB-231 breast.
In assay [14] the test system is RXF 393 renal.
Assay [15] has as its system SF-268 CNS.
The subject of assay [16] is SF-295 CNS.
The subject of assay [17] is SF-539 CNS.
The test system of assay [18] is UACC-257 melanoma.
The subject of assay [19] is M14 melanoma.
The test system of assay [20] is HOP-62 NSCLC.

As to `COc1ccc2c(c1)CC[C@@H]1[C@@H]2CC[C@]2(C)C3C(=CC(COC(C)=O)C4C(=O)N(c5ccc(Cl)cc5)C(=O)C43)C[C@@H]12` (some centres not stated), the growth in assay [1] was 91.8%; in [2], 97.3%; in assay [3], 107%; in assay [4], 110%; in assay [5], 90.7%; in assay [6], 89.9%. Further, the growth in assay [7] was 110%; in assay [8], 111%; in assay [9], 118%; in assay [10], 106%; in [11], 52.4%; in [12], 101%. In addition, the growth was 103% in assay [13]; 110% in [14]; 91.7% in assay [15]; 105% in assay [16]; 114% in assay [17]; 109% in assay [18]. Besides, the growth in assay [19] was 98.8%.
Consider `COCCn1cc(-c2nc(-c3cc4cccnc4n3C)cs2)c2ccccc21`, for which the growth is 39.4% in assay [1]; 60.9% in [2]; 41.6% in assay [3]; 19.9% in [4]; 44.1% in assay [5]; -6.38% (active) in [6]. The growth is 28.9% in assay [7]; 56.7% in [8]; 11.9% in assay [9]; 66.8% in assay [10]; 20% in [11]; 70.7% in assay [12]. Further, the growth is 37.1% in assay [13]; 70.7% in assay [14]; 58.9% in [15]; 36.5% in [16]; 60.6% in [17]; 49% in assay [18]. Also, the growth in assay [19] is 24.3%.
As for `COC1C(O)CC(OC2CC(OC3CC(O[C@@H]4C(=O)c5c(cc6cc(OC7CC(OC8CC(O)C(O)C(C)O8)C(O)C(C)O7)c(C)c(O)c6c5O)CC4[C@H](OC)C(=O)C(C)=O)OC(C)C3O)OC(C)C2O)OC1C` (some centres not stated), the growth in assay [1] was -23.8% (active); in [2], -10.8% (active); in [3], -8.5% (active); in assay [4], 8.4% (active); in assay [5], -6.32% (active); in assay [6], -35.4% (active). Further, the growth in [7] is 1.9% (active); in [8], 4.33% (active); in assay [9] it was -47.6% (active); in assay [10], 10.4%; in [11], 2.1% (active); in [12] it was -30.6% (active). Also, the growth was 6.75% (active) in [13]; -56.3% (active) in [14]; 2.33% (active) in [15]; 0.867% (active) in assay [16]; -20.8% (active) in assay [17]; -23.4% (active) in assay [18]. The growth in assay [19] is -34.4% (active).
With `C=C1C(=O)O[C@H]2[C@H]1CC/C(COC(=O)C(=O)c1c[nH]c3ccc(Cl)cc13)=C\CC[C@@]1(C)O[C@@H]21`, the growth is -55.7% (active) in [1]; -73% (active) in [2]; -76.2% (active) in assay [3]; -53.1% (active) in assay [20]; -72.9% (active) in assay [4]; -92.8% (active) in assay [5]. Moreover, the growth in assay [7] was -82.2% (active); in [8], -99.1% (active); in [9], -51.9% (active); in assay [10], -96.2% (active); in [11], 2.92% (active); in assay [12], -75.7% (active). In addition, the growth in assay [13] is -74.8% (active); in [14], -92.9% (active); in assay [15], -81.3% (active); in [16] it was -10.6% (active); in assay [17] it was -78.5% (active); in assay [18], -75.9% (active). The growth in assay [19] was -83.1% (active).
For the compound `COc1cc2c(c(OC)c1OC)CCC(c1cccc(C(=O)Nc3ccc(Br)cc3)c1)O2` (configuration not stated), the growth was 75.8% in assay [1]; 62.7% in [2]; 50% in assay [3]; 82% in assay [20]; 84% in [4]; 17% in assay [5]. In addition, the growth was 64.2% in assay [7]; 84.1% in [8]; 76.5% in [9]; 71% in assay [10]; 40.4% in assay [11]; 72.3% in [12]. Besides, the growth was 17% in assay [13]; 75% in assay [14]; 76.6% in [15]; 56.5% in [16]; 76.6% in assay [17]; 75.6% in assay [18]. In assay [19], the growth was 70.5%.
Consider `Cc1ccc(S(=O)(=O)OC[C@]23CCC(C)(C)C[C@H]2C2=CC[C@@H]4[C@@]5(C)CCCNC(C)(C)[C@@H]5CC[C@@]4(C)[C@]2(C)CC3)cc1`, for which the growth in assay [1] is 73.7%; in assay [2] it was 81.8%; in [3], 79.7%; in [4], -60.2% (active); in [5], 41.8%; in assay [6] it was 62%. For the same compound, the growth in [7] was 34.6%; in assay [8], 34.7%; in assay [9], -66.5% (active); in assay [10] it was 37.9%; in assay [11], -20% (active); in assay [12], 95.8%. In addition, the growth in assay [13] was 45.6%; in [14], 67.9%; in assay [15] it was 69.6%; in assay [16], 104%; in assay [17], 74.8%; in assay [18], 97.4%. Besides, in [19], the growth is 80.7%.
In the case of `CC(C)CCC[C@@H](C)[C@H]1CC[C@H]2[C@@H]3CC=C4c5sc(Nc6cc(C(F)(F)F)cc(C(F)(F)F)c6)nc5CC[C@]4(C)[C@H]3CC[C@]12C`, the growth in [1] was 93.4%; in [2], 104%; in assay [3] it was 99.1%; in [4], 105%; in [5], 79%; in assay [6], 101%. Moreover, the growth in assay [7] is 92.1%; in assay [8], 110%; in assay [9], 99.8%; in assay [10], 104%; in assay [11] it was 101%; in assay [12], 94.8%. Besides, the growth was 108% in [13]; 107% in assay [14]; 101% in assay [15]; 104% in assay [16]; 98% in assay [17]; 99.2% in [18]. The growth in assay [19] is 98.6%.
Regarding `N#CC1=C(N)Oc2c(sc3c(F)cccc23)C1c1ccc([N+](=O)[O-])cc1` (configuration not stated), the growth was -4.82% (active) in [1]; 3.23% (active) in [2]; -24.2% (active) in assay [3]; -26.8% (active) in [4]; -47.5% (active) in assay [5]; -26.3% (active) in assay [6]. Further, the growth was 4.46% (active) in assay [7]; -18.6% (active) in assay [8]; -41.7% (active) in assay [9]; 3.51% (active) in [10]; 1.99% (active) in assay [11]; -24.3% (active) in [12]. In addition, the growth in [13] is -66.2% (active); in [14], -57.3% (active); in assay [15], -23.1% (active); in assay [16], -70.3% (active); in assay [17] it was -79.2% (active); in assay [18] it was -17.2% (active). Also, the growth in assay [19] is -50.9% (active).
